For some of these results: Potency and affinity values are given separately.
Legend:
Set-up in all cases: scale not given: direction of the effect not stated beside the values
[1] = target: Protein translocase subunit SecA (Escherichia coli (strain K12)) (UniProt P10408); assay: Assay to Identify E. coli SecA ATPase Inhibitors; type: functional; details: 30 µM
[2] = target: T1, Ubiquitin-activating enzyme e1, putative (Leishmania donovani (strain BPK282A1)) (UniProt E9BSI1); assay: Leishmania donovani Ubiquitin Activating Enzyme (LdE1); type: functional; details: 30 µM
T1 sequence (whole entry): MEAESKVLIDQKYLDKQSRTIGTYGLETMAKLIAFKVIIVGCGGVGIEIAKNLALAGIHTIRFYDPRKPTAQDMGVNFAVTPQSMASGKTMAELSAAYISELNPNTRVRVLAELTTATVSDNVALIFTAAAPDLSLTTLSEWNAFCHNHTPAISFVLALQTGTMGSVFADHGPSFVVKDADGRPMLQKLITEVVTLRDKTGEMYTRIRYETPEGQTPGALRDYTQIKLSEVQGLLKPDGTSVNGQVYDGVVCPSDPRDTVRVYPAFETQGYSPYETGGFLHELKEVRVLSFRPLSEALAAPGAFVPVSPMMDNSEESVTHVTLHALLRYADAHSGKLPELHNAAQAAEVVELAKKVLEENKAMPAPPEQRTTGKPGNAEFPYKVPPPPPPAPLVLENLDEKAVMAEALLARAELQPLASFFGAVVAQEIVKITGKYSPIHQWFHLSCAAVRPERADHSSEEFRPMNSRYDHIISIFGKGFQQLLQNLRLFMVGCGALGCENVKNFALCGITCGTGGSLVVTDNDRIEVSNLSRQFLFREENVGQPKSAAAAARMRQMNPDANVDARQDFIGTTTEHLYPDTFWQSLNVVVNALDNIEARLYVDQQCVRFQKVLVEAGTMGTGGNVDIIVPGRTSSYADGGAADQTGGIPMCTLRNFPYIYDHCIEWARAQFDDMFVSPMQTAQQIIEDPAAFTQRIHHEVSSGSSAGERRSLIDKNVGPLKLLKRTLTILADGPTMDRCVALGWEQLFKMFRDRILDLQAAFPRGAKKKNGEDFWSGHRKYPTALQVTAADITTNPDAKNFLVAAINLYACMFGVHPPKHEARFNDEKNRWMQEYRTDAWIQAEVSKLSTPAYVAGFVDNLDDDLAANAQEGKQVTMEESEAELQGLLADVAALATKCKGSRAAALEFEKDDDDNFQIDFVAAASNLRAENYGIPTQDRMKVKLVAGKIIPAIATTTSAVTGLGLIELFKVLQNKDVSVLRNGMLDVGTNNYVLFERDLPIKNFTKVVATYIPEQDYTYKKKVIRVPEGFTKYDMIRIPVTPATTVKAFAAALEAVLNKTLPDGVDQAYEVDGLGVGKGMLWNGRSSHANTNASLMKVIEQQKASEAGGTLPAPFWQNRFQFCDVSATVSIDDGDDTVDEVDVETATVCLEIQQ

[3] = target: AMP-activated protein kinase, AMPK (Homo sapiens) (UniProt P54646+O43741+P54619+Q9UGJ0+Q9Y478+Q13131+Q9UGI9); assay: AMP-dependent Kinase enzyme assay. An in vitro enzyme assay that detects ADP turnover that is directly proportional to AMPK activity. This uses naive AMPK that is activated during the assay with MK-8722; type: functional; details: 30 µM
[4] = target: Sialic acid-binding Ig-like lectin 9 (Homo sapiens) (UniProt Q9Y336); assay: Hs-Siglec9 ALPHAscreen SOP 20170721; details: 10 µM
[5] = test system: Trypanosoma cruzi; assay: Trypanosoma cruzi phosphomannomutase and mannose-1-phosphate guanylyltransferase assay; type: functional; details: 10 µM
[6] = target: T2, Arginase-2, mitochondrial (Homo sapiens) (UniProt P78540); assay: in vitro enzyme assay to detect the production of urea directly proportional to the activity of Arginase II; type: functional; details: 33.3 µM; further: in the data most compounds retested in dose-response had high values
T2 sequence (whole entry): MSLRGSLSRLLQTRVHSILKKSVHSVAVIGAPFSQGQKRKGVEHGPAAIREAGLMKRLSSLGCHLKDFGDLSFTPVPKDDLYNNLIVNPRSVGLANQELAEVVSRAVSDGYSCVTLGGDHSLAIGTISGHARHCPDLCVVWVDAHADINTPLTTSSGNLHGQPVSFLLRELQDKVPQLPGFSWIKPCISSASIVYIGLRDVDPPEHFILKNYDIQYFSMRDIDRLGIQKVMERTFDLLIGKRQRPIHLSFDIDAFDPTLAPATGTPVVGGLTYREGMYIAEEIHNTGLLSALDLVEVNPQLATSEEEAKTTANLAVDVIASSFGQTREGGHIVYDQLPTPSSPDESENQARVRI

[7] = target: T3, Proteasome subunit beta (Trypanosoma cruzi) (UniProt O96673); assay: Trypanosoma cruzi proteasome chymotrypsin-like activity (TcProtChymo) assay.; further: in the data most compounds retested in dose-response had high values; type: functional; details: 9.37 µM
T3 sequence (whole entry): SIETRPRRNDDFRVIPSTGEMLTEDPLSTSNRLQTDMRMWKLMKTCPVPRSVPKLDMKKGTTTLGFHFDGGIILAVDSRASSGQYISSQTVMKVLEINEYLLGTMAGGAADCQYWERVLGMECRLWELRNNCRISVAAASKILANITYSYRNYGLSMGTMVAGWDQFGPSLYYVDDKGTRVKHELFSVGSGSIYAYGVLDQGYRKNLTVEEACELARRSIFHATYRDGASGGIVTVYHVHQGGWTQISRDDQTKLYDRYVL

[8] = species on record: Homo sapiens; assay: To identify inhibition of the IFN signalling (Jak-Stat) pathway via expression of an eGFP reporter gene under the control of an IFN-stimulated response element (ISRE) containing MxA promoter.; type: functional; details: 30 µM
[9] = target: T4, Tyrosyl-tRNA synthetase, putative (Trypanosoma cruzi (strain CL Brener)) (UniProt Q4DSP6); assay: Trypanosoma cruzi tyrosyl tRNA synthetase (TcYRS) _High Tyrosine SOP; type: functional; details: 30 µM; further: in the data most compounds retested in dose-response had high values
T4 sequence (whole entry): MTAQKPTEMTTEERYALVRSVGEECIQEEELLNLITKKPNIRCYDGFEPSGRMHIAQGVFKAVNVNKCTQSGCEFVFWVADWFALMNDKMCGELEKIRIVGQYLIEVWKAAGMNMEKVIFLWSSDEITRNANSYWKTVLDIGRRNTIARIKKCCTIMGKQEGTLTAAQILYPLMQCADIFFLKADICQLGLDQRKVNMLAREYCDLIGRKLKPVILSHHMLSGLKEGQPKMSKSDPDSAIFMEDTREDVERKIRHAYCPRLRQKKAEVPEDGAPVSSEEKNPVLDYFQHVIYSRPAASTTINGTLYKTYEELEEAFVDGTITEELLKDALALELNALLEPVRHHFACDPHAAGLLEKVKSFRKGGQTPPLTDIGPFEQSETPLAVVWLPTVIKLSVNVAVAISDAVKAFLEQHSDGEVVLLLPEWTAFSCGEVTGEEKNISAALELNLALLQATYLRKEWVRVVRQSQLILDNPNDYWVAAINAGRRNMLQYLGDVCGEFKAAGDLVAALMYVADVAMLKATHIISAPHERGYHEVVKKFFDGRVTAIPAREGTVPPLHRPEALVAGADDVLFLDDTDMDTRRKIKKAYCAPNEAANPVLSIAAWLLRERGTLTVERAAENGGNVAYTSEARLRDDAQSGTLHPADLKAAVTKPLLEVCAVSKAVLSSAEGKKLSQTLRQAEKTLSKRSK

[10] = target: T4, Tyrosyl-tRNA synthetase, putative (Trypanosoma cruzi (strain CL Brener)); assay: Trypanosoma cruzi tyrosyl tRNA synthetase (TcYRS) SOP; type: functional; details: 30 µM
[11] = target: Chromo domain-containing protein 1 (Saccharomyces cerevisiae (strain ATCC 204508 / S288c) (Baker's yeast)) (UniProt P32657); assay: ScCHD-1 Enzyme Inhibition Assay; type: functional; details: 30 µM; further: in the data most compounds retested in dose-response had high values
Chromo domain-containing protein 1 (Saccharomyces cerevisiae (strain ATCC 204508 / S288c) (Baker's yeast)), sequence (P32657 whole entry, the tested form may be a part): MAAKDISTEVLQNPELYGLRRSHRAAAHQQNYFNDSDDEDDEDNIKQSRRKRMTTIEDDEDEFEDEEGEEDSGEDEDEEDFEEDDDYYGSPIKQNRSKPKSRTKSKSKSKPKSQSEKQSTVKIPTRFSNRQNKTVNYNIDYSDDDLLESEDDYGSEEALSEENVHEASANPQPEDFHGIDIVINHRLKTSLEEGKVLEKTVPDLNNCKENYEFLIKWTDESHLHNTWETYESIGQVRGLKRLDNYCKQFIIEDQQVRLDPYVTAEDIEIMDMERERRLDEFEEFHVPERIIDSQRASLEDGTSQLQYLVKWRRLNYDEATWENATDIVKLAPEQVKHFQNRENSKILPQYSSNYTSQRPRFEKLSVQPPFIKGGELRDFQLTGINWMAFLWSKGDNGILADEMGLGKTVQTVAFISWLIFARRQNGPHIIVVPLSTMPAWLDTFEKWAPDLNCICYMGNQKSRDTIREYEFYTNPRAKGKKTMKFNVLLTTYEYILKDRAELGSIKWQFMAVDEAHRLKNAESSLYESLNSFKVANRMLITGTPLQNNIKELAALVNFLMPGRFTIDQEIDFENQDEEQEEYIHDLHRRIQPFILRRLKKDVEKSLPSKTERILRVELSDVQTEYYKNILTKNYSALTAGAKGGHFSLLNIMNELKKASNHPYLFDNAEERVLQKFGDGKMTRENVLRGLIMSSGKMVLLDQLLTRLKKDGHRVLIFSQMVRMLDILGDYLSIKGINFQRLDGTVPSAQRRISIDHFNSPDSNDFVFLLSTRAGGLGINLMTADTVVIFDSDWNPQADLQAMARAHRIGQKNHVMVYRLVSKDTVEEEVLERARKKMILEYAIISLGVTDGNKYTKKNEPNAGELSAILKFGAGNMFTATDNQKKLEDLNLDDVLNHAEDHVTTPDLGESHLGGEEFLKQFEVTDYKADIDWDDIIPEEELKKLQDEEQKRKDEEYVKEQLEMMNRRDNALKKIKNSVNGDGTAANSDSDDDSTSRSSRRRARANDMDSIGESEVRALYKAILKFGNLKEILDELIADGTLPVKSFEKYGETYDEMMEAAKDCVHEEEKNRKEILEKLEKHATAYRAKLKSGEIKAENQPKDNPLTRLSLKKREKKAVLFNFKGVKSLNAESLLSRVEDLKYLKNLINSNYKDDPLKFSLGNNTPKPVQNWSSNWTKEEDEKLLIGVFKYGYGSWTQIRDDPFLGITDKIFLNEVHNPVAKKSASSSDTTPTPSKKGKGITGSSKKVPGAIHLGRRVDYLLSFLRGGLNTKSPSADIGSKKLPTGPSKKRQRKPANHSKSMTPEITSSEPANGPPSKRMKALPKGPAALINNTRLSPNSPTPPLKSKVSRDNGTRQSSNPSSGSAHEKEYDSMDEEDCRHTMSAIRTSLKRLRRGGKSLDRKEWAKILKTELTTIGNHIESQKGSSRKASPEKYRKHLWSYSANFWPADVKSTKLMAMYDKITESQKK

Protein translocase subunit SecA (Escherichia coli (strain K12)), sequence (P10408 whole entry): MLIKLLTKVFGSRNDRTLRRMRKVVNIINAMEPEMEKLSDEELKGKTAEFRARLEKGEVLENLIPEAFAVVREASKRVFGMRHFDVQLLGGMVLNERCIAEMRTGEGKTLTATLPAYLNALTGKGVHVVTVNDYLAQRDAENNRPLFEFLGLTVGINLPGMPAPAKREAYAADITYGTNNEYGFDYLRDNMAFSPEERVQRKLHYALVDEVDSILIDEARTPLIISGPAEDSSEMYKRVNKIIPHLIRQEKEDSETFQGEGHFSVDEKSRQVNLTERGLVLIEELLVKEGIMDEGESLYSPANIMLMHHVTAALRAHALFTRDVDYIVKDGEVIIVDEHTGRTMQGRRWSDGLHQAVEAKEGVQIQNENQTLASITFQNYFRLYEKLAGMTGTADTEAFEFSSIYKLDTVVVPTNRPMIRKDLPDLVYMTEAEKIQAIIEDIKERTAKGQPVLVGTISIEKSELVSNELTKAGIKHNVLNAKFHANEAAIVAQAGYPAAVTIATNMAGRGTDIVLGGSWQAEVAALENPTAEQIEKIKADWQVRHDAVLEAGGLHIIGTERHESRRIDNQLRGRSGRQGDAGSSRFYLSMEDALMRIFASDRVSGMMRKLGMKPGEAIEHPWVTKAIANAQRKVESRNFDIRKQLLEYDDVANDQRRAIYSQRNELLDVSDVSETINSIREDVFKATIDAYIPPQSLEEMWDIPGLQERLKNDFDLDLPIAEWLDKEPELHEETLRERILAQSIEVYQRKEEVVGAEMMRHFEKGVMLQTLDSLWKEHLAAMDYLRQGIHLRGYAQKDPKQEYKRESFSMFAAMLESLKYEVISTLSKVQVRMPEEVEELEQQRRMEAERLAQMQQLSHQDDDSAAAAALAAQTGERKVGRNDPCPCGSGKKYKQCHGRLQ
Sialic acid-binding Ig-like lectin 9 (Homo sapiens), sequence (Q9Y336 whole entry): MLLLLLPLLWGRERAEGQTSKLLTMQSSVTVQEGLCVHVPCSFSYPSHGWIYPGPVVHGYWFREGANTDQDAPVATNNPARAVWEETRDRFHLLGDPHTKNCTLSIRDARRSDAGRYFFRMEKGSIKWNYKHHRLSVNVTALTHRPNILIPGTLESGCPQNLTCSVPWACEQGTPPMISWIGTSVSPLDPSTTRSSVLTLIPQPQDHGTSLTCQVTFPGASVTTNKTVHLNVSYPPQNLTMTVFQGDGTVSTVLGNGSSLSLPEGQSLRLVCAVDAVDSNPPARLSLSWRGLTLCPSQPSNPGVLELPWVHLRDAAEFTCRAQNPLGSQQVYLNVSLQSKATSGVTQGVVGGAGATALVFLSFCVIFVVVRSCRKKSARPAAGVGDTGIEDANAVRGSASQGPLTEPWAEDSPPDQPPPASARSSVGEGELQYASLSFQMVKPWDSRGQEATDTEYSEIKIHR

| SMILES | Percent Effect [1] [%] | Percent Effect [2] [%] | Percent Effect [3] [%] | Percent Effect [4] [%] | Percent Effect [5] [%] | Percent Effect [6] [%] | Percent Effect [7] [%] | Percent Effect [8] [%] | Percent Effect [9] [%] | Percent Effect [10] [%] | Percent Effect [11] [%] |
| --- | --- | --- | --- | --- | --- | --- | --- | --- | --- | --- | --- |
| Cn1ccc(CN2CCC(CCc3ccc(O)cc3)CC2)cc1=O | -1.04 | 6.33 | 43.4 | 0.347 | 3.38 | -1.07 | 1.89 | 10.3 | 0 | -17.7 | -10.1 |
| COc1ccccc1CC1CCCN(CC(N)=O)C1 (stereo not given) | -0.0936 | 7.79 | 0.0164 | 9.64 | 0.0979 | 2.32 | -0.889 | -0.966 | 2.86 | 9.41 | -6.07 |
| O=C(CCO)N1CCOC2(CCCN(C(=O)c3ccco3)C2)C1 (stereo not given) | 2.21 | -5.2 | 0.24 | 19.9 | 4.82 | 4.14 | 11.3 | -33.1 | -12.9 | -13.6 | 0.942 |
| CN(C)c1nccc(N2CCO[C@H]3CN(CC4CCOCC4)C[C@H]32)n1 | 1.86 | 11 | -5.46 | 12.4 | 4.37 | -3.59 | 10.5 | 30.6 | 4.17 | 18.5 | -7.93 |
| CS(=O)(=O)CCC(=O)Nc1cnn(-c2ccccc2Cl)c1 | -5.57 | 13.5 | -8 | 12.3 | 2.88 | -0.185 | 6.28 | 6.38 | 7.92 | 18.3 | -8.04 |
| Cc1cnc(N2CCCC3(CCN(Cc4csc(C)n4)C3=O)C2)nc1 (stereo not given) | -1.53 | 10.7 | 2.83 | 3.4 | 0.965 | -54.3 | 5.64 | -4.88 | 4.17 | 20 | -8.92 |
| Cc1cc(=O)n(CC(=O)NCC2CCCO2)c(-c2cccc(Cl)c2)n1 (stereo not given) | -4.72 | 18.2 | -2.1 | 12.6 | 6.59 | 11 | 9.15 | -10.7 | 5.38 | 16.1 | -4.38 |
| Cc1csc(CCCNC(=O)[C@H]2CNC[C@@H](C(=O)N3CCCC3)C2)n1 | -4.06 | 8.22 | 0.0773 | 8.38 | -1.39 | 0.399 | 15.8 | -8.49 | 10.4 | 11.1 | -1.73 |
| CCc1cnc(N2CCC(=O)N(CC3CC3)C(C(C)C)C2)nc1 (stereo not given) | 3.49 | 13.5 | -2.35 | 11.8 | -0.965 | 4.29 | 8.62 | 29.3 | 3.7 | 12.2 | -1.36 |
| CN(C)CCN1CCO[C@H]2CN(Cc3cnn(C)c3)C[C@H]21 | -3.56 | 0 | -1.78 | 7.45 | -4.2 | 2.73 | 2.83 | -0.175 | 5.38 | 11.1 | -3.54 |
| CCc1nc(CN(C)C2CCN(Cc3ccc(C#N)cc3F)C2)no1 (stereo not given) | -6.15 | 10.8 | -3.61 | -0.906 | -6.7 | -6.01 | 12.6 | 20.8 | 7.39 | 1.24 | -7.82 |
| CC(NC(=O)NCCCc1n[nH]c(N)c1C#N)c1ccccc1 (stereo not given) | -5.52 | 22.8 | 48.4 | -3.62 | 3.68 | -11.8 | 14.8 | 7.81 | 6.4 | 24.1 | -5.91 |
| CCOc1ccccc1OC1CCN(C(=O)c2ccc(=O)[nH]n2)CC1 | -2.99 | 13.2 | 2.58 | 7.38 | 3.76 | 2.3 | 12.9 | 6.53 | 5.39 | 19.5 | -2.32 |
| Cc1cnn(CCNCc2ccc(OCC(N)=O)cc2)c1 | -7.27 | 5.33 | -3.69 | 3.41 | 3.8 | 5.21 | 4.36 | -9.67 | 3.83 | 8.64 | -7.44 |
| CCc1noc(C(C)N2CCC(NC(=O)c3ccc(C)s3)CC2)n1 (stereo not given) | -3.18 | 7.79 | 2.15 | 19.9 | 2.65 | 2.76 | 12.3 | 17.6 | 4.3 | 11.1 | -0.98 |
| COc1ccc2c(c1)CCN(CCC(=O)O)CC2 | 0.2 | 16.2 | -5.1 | 15.3 | 1.74 | 1.91 | 13.6 | 6.58 | 5.82 | 17.1 | -1.92 |
| Cc1noc([C@@H]2CC[C@@H]3[C@@H](CCN3S(=O)(=O)C3CC3)O2)n1 | 0.234 | 8.11 | 10.7 | -3.31 | -4.3 | 3.33 | 17.2 | 4.51 | 5.94 | 11 | 6.55 |
| CCc1nc(CN2CCOC(Cn3nc(C)nc3C)C2)no1 (stereo not given) | -1.49 | 23.7 | 2.58 | -7.19 | -2.33 | 4.32 | 3.64 | 5.43 | 8.37 | 18.5 | -6.23 |
| O=C(c1cccnc1N1CCOCC1)N1CCCC1Cn1cccn1 (stereo not given) | -4.57 | 7.79 | 5.93 | 8.78 | 1.47 | 0.632 | -0.242 | -15.5 | 3.81 | 2.35 | -12 |
| CC(=O)N(Cc1noc(C)n1)C1CCN(Cc2cc(C)on2)C1 (stereo not given) | -2.56 | 18.2 | 1.37 | -5.63 | 0.0979 | -1.05 | 18.5 | 12.2 | 10.5 | 30.6 | -15 |

From ChEMBL document CHEMBL3988442, “University of Dundee, Small-Polar-MMV Screening Library” (2021)
